The campaign covered roughly 5,500 compounds. About 2,000 (36%) were called active. Inconclusive results (about 18%) are left out. Cut-off read from the data, not from the text of the source: active = normalized growth mostly below about 0.91 (no sharp cut-off); inconclusive = no clear call, values can overlap the other calls; inactive = mostly above about 0.92. Some of the results follow.
Assay: chemical genetic growth profiling, strain panel (AID 1159580);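 note: tested at 20 µM; growth read once vehicle control cultures reached saturation at 30 °C; 1 = growth at the plate median or of vehicle wells; lower values mean less growth of the strain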
Settings: S. cerevisiae deletion strains, growth OD

Measured: normalized growth

NC(C(=O)N[C@@H]1C(=O)N2C(C(=O)O)=C(Cl)CS[C@H]12)c1ccccc1 (some centres undefined)
inactive: locus YAL040C, strain CLN3, hits give low values 0.986 | locus YDR363W, strain ESC2, hits give low values 1.03 | locus YER002W, strain NOP16, hits give low values 1 | locus YMR307W, strain GAS1, hits give low values 0.998 | locus YNL175C, strain NOP13, hits give low values 1.01 | locus YNL197C, strain WHI3, hits give low values 0.99 | locus YNL224C, strain SQS1, hits give low values 1.01 | locus YNL322C, strain KRE1, hits give low values 1 | locus YOR083W, strain WHI5 (second series), hits give low values 0.992

Source: PubChem BioAssay AID1159580 (chemical genetic matrix, 2015)
